Reference: PubChem BioAssay (EPA / NIEHS)
The source made the active and inactive calls. The calls were made as follows: active = hit-call score of the fitted dose curve at least 0.9, where 1 is the maximum; inactive = score below 0.9.

Columns and labels:
[1] = ATG_GRE_CIS: Attagene CIS-FACTORIAL HepG2 Assay for human Glucocorticoid Response Elements (GRE) (AID 2282947); conditions: HepG2 GRE cis-reporter, Attagene multiplex mRNA; actives raise or lower the signal
In short: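 Read-out: fluorescent reporter-transcript fragments separated by capillary electrophoresis after RT-PCR. Transiently transfected HepG2 cells carrying cis-element-driven reporter units were dosed for 24 h; gain or loss of signal fitted against DMSO control.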

[2] = ATG_ISRE_CIS: Attagene CIS-FACTORIAL HepG2 Assay for human Interferon Regulatory Factor 1 (IRF1) binding to an Interferon-Stimulated Response Element (ISRE) (AID 2282948); conditions: HepG2 ISRE cis-reporter (Attagene), mRNA transcription readout; actives raise or lower the signal
In short: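 Read-out: fluorescent RT-PCR products resolved by capillary electrophoresis, reporting endogenous transcription factor activity via ISRE-driven reporter mRNA in transfected HepG2 cells dosed for 24 h; gain or loss fitted relative to DMSO.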

[3] = ATG_M_32_CIS: Attagene CIS-FACTORIAL HepG2 Assay for M32 Transcription Factor (Internal Marker) (AID 2282949); conditions: HepG2 Attagene cis-factorial M32 reporter, mRNA; actives raise or lower the signal;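 also: background control marker of the multiplexed CIS panel rather than a real target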
In short: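 Transient MRTU transfection of HepG2; 24 h compound treatment; TriZol RNA, oligo(dT) RT, reporter PCR, 6-FAM primer extension, HpaI cut, CE. Gain/loss of signal vs DMSO.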

[4] = ATG_M_06_CIS: Attagene CIS-FACTORIAL HepG2 Assay for M06 Transcription Factor (Internal Marker) (AID 2282950); conditions: HepG2 Attagene CIS-FACTORIAL M06 internal marker reporter; actives raise or lower the signal
In short: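 Measured 24 h post-dosing in transiently transfected HepG2 cells, this internal-marker endpoint reports reporter mRNA via RT-PCR with fluorescent primer extension and capillary electrophoresis. DMSO served as negative control and baseline for bidirectional fitting.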

[5] = biological target: Hepatocyte nuclear factor 6 (Homo sapiens) (UniProt Q9UBC0); test: ATG_HNF6_CIS: Attagene CIS-FACTORIAL HepG2 Assay for human Hepatocyte Nuclear Factor 6 (HNF6) (AID 2282952); conditions: HepG2 Attagene cis-factorial HNF6 reporter transcription; actives raise or lower the signal
In short: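 Endogenous factor activity read in transiently transfected HepG2 via promoter-regulated reporter transcripts. RNA harvested 24 h post-dosing, reverse-transcribed, PCR-amplified, FAM-labelled, HpaI-digested and resolved by capillary electrophoresis; fitted in both directions against DMSO.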

[6] = biological target: Heat shock factor protein 1 (Homo sapiens) (UniProt Q00613); test: ATG_HSE_CIS: Attagene CIS-FACTORIAL HepG2 Assay for human Heat Shock Transcription Factor 1 (HSE) (AID 2282953); conditions: HepG2 HSE cis-reporter, Attagene RNA transcription; actives raise or lower the signal
In short: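 Reporter mRNA induction in HepG2 is measured 24 h after dosing, using transiently transfected multiplexed cis-regulated reporter units. Signal comes from capillary electrophoresis of labelled RT-PCR products, with DMSO as negative control.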

[7] = ATG_MRE_CIS: Attagene CIS-FACTORIAL HepG2 Assay for human Metal Responsive Element (MRE) (AID 2282954); conditions: HepG2 MRE cis-reporter transcription, Attagene multiplex; actives raise or lower the signal
In short: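 RT-PCR/capillary electrophoresis readout of reporter mRNA, 24 h post-dosing, in HepG2 cells transfected with multiplexed cis-regulated reporter constructs. Gain or loss of signal fitted bidirectionally against DMSO baseline.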

[8] = biological target: Paired box protein Pax-6 (Homo sapiens) (UniProt P26367); test: ATG_Pax6_CIS: Attagene CIS-FACTORIAL HepG2 Assay for human Paired Box 6 (PAX6) (AID 2282956); conditions: HepG2 CIS-FACTORIAL PAX6 reporter transcription, RNA readout; actives raise or lower the signal
In short: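 Readout: reporter transcript fluorescence after RT-PCR and capillary electrophoresis. Cells: HepG2, transiently transfected with cis-regulated MRTUs. Exposure 24 h. Gain or loss of signal fitted bidirectionally relative to DMSO.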

[9] = ATG_PXRE_CIS: Attagene CIS-FACTORIAL HepG2 Assay for human Pregnane X Receptor Element (PXRE) (AID 2282957); conditions: HepG2 Attagene CIS-FACTORIAL PXRE reporter, mRNA; actives raise or lower the signal
In short: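 Reporter transcripts under endogenous PXR-responsive cis-regulation quantified from total RNA of transfected HepG2 cells 24 h post-dosing, via RT-PCR with fluorescent primer extension and capillary electrophoresis. Gain or loss of signal fitted against DMSO baseline.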

[10] = ATG_PPRE_CIS: Attagene CIS-FACTORIAL HepG2 Assay for human Peroxisome Proliferator-activated Response Element (PPRE) (AID 2282958); conditions: HepG2 PPRE cis-element reporter, Attagene transcription factor profiling; actives raise or lower the signal
In short: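 Endogenous PPRE-driven transcription is measured in HepG2 cells carrying transfected multi-reporter constructs. Reporter transcripts are quantified by RT-PCR, HpaI digestion and capillary electrophoresis 24 h after dosing. DMSO baseline, bidirectional fit.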

[11] = ATG_Sox_CIS: Attagene CIS-FACTORIAL HepG2 Assay for human SRY-box transcription factor (SOX) (AID 2282960); conditions: HepG2 Attagene cis-factorial SOX reporter, mRNA; actives raise or lower the signal
In short: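 Reporter transcripts, measured by RT-PCR and capillary electrophoresis of labelled fragments, report endogenous SOX transcription factor activity. Transiently transfected human HepG2 cells receive chemical for 24 h; changes in either direction are fitted relative to DMSO.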

[12] = biological target: Transcription factor Sp1 (Homo sapiens) (UniProt P08047); test: ATG_Sp1_CIS: Attagene CIS-FACTORIAL HepG2 Assay for human Specificity Protein 1 (Sp1) (AID 2282961); conditions: HepG2 Sp1 cis-reporter transcription, actives raise or lower the signal
In short: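 Read-out is reporter transcript level, measured by RT-PCR and fluorescent capillary electrophoresis after 24 h chemical treatment. System: transiently transfected HepG2 cells reporting endogenous transcription factor activity; gain or loss fitted against DMSO baseline.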

[13] = ATG_SREBP_CIS: Attagene CIS-FACTORIAL HepG2 Assay for human Sterol Regulatory Element Binding (SREBP) (AID 2282962); conditions: HepG2 Attagene cis-factorial SREBP reporter, mRNA; actives raise or lower the signal
In short: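 Readout: fluorescent reporter-transcript peaks resolved by capillary electrophoresis after RT-PCR. Cells were human HepG2 carrying transfected cis-promoter reporter constructs, dosed for 24 h. Gain or loss of signal was fitted against DMSO controls.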

[14] = biological target: Signal transducer and activator of transcription 3 (Homo sapiens) (UniProt P40763); test: ATG_STAT3_CIS: Attagene CIS-FACTORIAL HepG2 Assay for human Signal Transducer and Activator of Transcription 3 (STAT3) (AID 2282963); conditions: HepG2, Attagene cis-factorial STAT3 reporter transcription; actives raise or lower the signal
In short: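 Readout: fluorescent reporter mRNA fragments resolved by capillary electrophoresis. Setup: HepG2 transfected with MRTUs reporting endogenous transcription-factor activity, dosed 24 h. Gain or loss of signal fitted bidirectionally against DMSO control.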

[15] = ATG_TA_CIS: Attagene CIS-FACTORIAL HepG2 Assay for human TA Basal Promoter (AID 2282964); conditions: HepG2 Attagene CIS-factorial TA basal promoter reporter; actives raise or lower the signal
In short: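 Cis-factorial format in HepG2: reporters report endogenous factors, not chimeric Gal4 fusions. After 24 h treatment, reporter transcripts were measured by RT-PCR-capillary electrophoresis fluorescence, analysed bidirectionally versus DMSO.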

[16] = ATG_TCF_b_cat_CIS: Attagene CIS-FACTORIAL HepG2 Assay for human T-Cell-Factor with beta-catenin (TCF/b-cat) (AID 2282965); conditions: HepG2 TCF/beta-catenin cis-reporter transcription, actives raise or lower the signal
In short: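 HepG2, transient MRTU transfection, cis-element-driven reporters (endogenous TFs). 24 h compound exposure. Readout: reporter mRNA by RT-PCR + 6-FAM primer extension, HpaI digest, capillary electrophoresis. Gain/loss fit vs DMSO baseline.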

[17] = biological target: Hypoxia-inducible factor 1-alpha (Homo sapiens) (UniProt Q16665); test: ATG_HIF1a_CIS: Attagene CIS-FACTORIAL HepG2 Assay for human Hypoxia Inducible Factor 1 (HIF1A) (AID 2282951); conditions: HepG2 Attagene cis-factorial HIF1a reporter transcription; actives raise or lower the signal
In short: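 Activity is fitted in both directions relative to DMSO. Reporter transcripts are read by RT-PCR, fluorescent primer extension and capillary electrophoresis after 24 h chemical treatment. The cells are HepG2 carrying transiently transfected cis-element-driven reporter units responding to endogenous factors.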

[18] = ATG_PBREM_CIS: Attagene CIS-FACTORIAL HepG2 Assay for human Phenobarbital-responsive Enhancer Module (PBREM) (AID 2282955); conditions: HepG2 PBREM cis-reporter, Attagene multiplexed transcription; actives raise or lower the signal
In short: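 Endogenous transcription factor activity was read from reporter transcripts in transiently transfected human HepG2 liver cells after 24 h dosing. RT-PCR products were fluorescently labelled, HpaI-cut and sized by capillary electrophoresis; activity fitted bidirectionally against DMSO baseline.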

[19] = ATG_RORE_CIS: Attagene CIS-FACTORIAL HepG2 Assay for human RAR-related Orphan Receptor Element (RORE) (AID 2282959); conditions: HepG2 Attagene cis-factorial RORE reporter, mRNA; actives raise or lower the signal
In short: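 RORE reporter transcripts reflecting endogenous factor activity were read after 24 h compound exposure of transfected HepG2 cells, using reverse transcription, PCR, fluorescent labelling and capillary electrophoresis sizing. Gain or loss fitted against DMSO.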

Chain of Paired box protein Pax-6 (Homo sapiens) (P26367 whole entry, looked up): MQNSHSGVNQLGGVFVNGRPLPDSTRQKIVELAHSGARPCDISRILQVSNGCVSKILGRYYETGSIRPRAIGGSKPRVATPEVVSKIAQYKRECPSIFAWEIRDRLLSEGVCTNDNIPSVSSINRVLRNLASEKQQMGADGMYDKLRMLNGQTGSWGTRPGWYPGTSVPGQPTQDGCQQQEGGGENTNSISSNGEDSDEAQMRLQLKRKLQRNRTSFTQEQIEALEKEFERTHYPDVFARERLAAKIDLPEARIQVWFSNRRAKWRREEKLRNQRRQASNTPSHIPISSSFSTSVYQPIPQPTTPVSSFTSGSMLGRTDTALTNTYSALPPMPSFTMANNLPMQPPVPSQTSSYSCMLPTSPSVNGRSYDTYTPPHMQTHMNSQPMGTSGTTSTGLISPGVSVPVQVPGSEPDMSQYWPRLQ
Chain of Hypoxia-inducible factor 1-alpha (Homo sapiens) (Q16665 whole entry, looked up): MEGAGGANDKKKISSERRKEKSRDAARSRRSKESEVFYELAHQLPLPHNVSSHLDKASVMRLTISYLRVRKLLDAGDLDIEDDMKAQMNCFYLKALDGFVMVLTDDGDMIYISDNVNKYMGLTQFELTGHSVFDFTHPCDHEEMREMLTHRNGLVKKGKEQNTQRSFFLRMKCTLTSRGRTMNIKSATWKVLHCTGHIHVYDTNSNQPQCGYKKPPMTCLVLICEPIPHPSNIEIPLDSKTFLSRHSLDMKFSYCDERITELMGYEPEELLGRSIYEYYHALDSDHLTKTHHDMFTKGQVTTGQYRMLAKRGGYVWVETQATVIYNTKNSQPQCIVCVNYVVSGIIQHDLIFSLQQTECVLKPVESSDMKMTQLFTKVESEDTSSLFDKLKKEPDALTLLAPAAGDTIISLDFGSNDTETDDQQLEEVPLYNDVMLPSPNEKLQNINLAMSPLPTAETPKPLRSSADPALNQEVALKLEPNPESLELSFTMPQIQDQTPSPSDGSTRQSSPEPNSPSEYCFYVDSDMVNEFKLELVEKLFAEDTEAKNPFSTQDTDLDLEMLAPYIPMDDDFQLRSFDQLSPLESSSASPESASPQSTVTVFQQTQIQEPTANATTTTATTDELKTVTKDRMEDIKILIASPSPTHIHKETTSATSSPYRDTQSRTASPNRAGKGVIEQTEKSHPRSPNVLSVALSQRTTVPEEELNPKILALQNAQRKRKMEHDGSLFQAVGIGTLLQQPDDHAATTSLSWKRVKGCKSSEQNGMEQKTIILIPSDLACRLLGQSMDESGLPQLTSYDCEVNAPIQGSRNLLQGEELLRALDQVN
Chain of Signal transducer and activator of transcription 3 (Homo sapiens) (P40763 whole entry, looked up, the tested form may be a part): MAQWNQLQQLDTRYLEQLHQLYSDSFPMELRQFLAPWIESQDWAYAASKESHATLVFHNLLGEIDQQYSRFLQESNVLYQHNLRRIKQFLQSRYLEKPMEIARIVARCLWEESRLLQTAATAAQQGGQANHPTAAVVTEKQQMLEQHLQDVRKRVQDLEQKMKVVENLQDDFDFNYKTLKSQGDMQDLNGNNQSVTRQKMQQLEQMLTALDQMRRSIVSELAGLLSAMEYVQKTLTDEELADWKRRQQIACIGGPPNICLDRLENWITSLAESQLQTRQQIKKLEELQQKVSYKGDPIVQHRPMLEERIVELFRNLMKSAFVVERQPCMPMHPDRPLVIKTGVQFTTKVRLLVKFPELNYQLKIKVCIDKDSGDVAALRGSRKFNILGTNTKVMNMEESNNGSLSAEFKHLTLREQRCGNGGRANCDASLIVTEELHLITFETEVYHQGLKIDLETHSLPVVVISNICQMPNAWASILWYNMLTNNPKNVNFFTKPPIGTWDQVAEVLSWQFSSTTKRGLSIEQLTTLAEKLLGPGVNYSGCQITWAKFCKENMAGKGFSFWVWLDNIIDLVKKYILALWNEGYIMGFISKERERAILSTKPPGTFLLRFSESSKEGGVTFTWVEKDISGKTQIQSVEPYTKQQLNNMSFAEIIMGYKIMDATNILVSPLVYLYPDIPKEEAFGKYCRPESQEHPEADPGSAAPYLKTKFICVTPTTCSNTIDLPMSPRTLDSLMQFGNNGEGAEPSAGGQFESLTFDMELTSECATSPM
Chain of Heat shock factor protein 1 (Homo sapiens) (Q00613 whole entry, looked up): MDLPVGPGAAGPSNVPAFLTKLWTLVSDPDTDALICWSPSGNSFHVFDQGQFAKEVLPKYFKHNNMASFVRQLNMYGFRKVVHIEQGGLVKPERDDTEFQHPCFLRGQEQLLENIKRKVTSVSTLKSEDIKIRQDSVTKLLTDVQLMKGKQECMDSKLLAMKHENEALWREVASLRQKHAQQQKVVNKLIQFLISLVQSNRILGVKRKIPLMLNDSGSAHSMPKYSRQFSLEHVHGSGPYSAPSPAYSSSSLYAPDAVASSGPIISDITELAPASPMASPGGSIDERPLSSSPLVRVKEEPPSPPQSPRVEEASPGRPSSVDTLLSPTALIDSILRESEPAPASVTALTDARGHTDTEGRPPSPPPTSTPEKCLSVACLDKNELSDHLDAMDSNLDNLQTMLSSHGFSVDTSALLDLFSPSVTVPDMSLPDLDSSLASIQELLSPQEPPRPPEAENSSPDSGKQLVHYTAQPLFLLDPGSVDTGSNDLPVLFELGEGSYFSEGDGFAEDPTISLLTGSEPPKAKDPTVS
Chain of Hepatocyte nuclear factor 6 (Homo sapiens) (Q9UBC0 whole entry, looked up): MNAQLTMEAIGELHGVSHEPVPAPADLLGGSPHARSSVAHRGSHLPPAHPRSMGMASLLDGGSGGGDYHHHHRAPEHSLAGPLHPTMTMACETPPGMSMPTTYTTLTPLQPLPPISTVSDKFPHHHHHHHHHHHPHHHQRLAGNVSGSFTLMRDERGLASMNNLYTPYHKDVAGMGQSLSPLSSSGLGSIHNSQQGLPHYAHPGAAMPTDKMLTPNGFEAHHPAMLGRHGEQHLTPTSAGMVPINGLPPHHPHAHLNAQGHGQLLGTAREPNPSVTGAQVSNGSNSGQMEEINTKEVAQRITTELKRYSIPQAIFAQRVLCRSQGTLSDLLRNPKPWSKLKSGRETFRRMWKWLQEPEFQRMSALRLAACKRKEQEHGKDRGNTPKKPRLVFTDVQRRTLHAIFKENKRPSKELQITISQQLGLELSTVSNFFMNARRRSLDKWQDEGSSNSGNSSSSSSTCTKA
Chain of Transcription factor Sp1 (Homo sapiens) (P08047 whole entry, looked up): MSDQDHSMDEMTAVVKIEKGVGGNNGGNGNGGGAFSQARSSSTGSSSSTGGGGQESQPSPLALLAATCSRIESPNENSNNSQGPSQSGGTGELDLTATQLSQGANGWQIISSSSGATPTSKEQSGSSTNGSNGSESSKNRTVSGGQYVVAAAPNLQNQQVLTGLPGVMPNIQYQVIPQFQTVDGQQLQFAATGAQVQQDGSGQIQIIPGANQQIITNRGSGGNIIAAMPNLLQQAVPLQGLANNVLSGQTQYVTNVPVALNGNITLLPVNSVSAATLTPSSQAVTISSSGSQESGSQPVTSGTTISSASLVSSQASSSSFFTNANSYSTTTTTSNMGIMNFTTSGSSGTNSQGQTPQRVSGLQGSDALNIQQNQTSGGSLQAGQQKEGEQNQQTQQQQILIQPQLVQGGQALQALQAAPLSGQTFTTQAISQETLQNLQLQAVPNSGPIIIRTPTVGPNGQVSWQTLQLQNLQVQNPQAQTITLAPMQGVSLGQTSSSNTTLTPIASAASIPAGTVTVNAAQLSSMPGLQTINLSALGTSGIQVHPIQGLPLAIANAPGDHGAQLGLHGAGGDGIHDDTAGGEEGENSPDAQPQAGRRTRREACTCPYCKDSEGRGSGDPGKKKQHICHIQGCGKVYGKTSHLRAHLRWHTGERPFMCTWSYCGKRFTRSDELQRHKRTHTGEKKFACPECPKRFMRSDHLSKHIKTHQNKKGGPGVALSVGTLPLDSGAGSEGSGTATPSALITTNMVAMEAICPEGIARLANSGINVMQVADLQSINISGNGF

SMILES: COC(=O)c1ccc([N+](=O)[O-])cc1
- outcome [1]: inactive
- outcome [2]: inactive
- outcome [3]: inactive
- outcome [4]: inactive
- outcome [5]: inactive
- outcome [6]: inactive
- outcome [7]: inactive
- outcome [8]: inactive
- outcome [9]: inactive
- outcome [10]: inactive
- outcome [11]: inactive
- outcome [12]: inactive
- outcome [13]: inactive
- outcome [14]: inactive
- outcome [15]: inactive
- outcome [16]: inactive

SMILES: CCCCCC(C)=O
- outcome [1]: inactive
- outcome [3]: inactive
- outcome [4]: inactive
- outcome [17]: inactive
- outcome [5]: inactive
- outcome [6]: inactive
- outcome [7]: inactive
- outcome [18]: inactive
- outcome [8]: inactive
- outcome [9]: inactive
- outcome [10]: inactive
- outcome [19]: inactive
- outcome [11]: inactive
- outcome [12]: inactive
- outcome [13]: inactive
- outcome [15]: inactive
- outcome [16]: inactive

SMILES: Cc1occc(=O)c1OC(=O)C(C)C
- outcome [1]: inactive
- outcome [2]: inactive
- outcome [3]: inactive
- outcome [4]: inactive
- outcome [17]: inactive
- outcome [6]: inactive
- outcome [7]: inactive
- outcome [18]: inactive
- outcome [8]: inactive
- outcome [9]: inactive
- outcome [11]: inactive
- outcome [12]: inactive
- outcome [13]: inactive
- outcome [14]: inactive
- outcome [15]: inactive
- outcome [16]: inactive

SMILES: C=C(C#N)C(=O)OCC
- outcome [1]: inactive
- AC50 [2]: 169 µM (active)
- outcome [3]: inactive
- outcome [4]: inactive
- outcome [17]: inactive
- AC50 [6]: 144 µM (active)
- outcome [18]: inactive
- outcome [8]: inactive
- outcome [9]: inactive
- outcome [10]: inactive
- outcome [19]: inactive
- outcome [11]: inactive
- outcome [12]: inactive
- outcome [13]: inactive
- outcome [14]: inactive
- outcome [15]: inactive
- AC50 [16]: 100 µM (active)

SMILES: CCCCCCCC/C=C\CCCCCCCC(=O)OCC
- outcome [1]: inactive
- outcome [2]: inactive
- outcome [3]: inactive
- outcome [4]: inactive
- outcome [17]: inactive
- outcome [7]: inactive
- outcome [18]: inactive
- outcome [8]: inactive
- outcome [9]: inactive
- outcome [10]: inactive
- outcome [11]: inactive
- outcome [12]: inactive
- outcome [13]: inactive
- outcome [15]: inactive
- outcome [16]: inactive

SMILES: O=C1OC[C@H](Cc2cccc(O)c2)[C@H]1Cc1cccc(O)c1
- outcome [1]: inactive
- outcome [2]: inactive
- outcome [3]: inactive
- outcome [4]: inactive
- outcome [5]: inactive
- outcome [6]: inactive
- outcome [7]: inactive
- AC50 [18]: 33.5 µM (active)
- outcome [8]: inactive
- AC50 [9]: 5.12 µM (active)
- outcome [10]: inactive
- outcome [19]: inactive
- outcome [11]: inactive
- outcome [12]: inactive
- outcome [13]: inactive
- outcome [14]: inactive
- outcome [15]: inactive

SMILES: CCC(=O)O[C@@H]1C[C@H]2CC[C@]1(C)C2(C)C
- outcome [1]: inactive
- outcome [2]: inactive
- outcome [3]: inactive
- outcome [4]: inactive
- outcome [17]: inactive
- outcome [6]: inactive
- outcome [18]: inactive
- outcome [8]: inactive
- outcome [9]: inactive
- outcome [10]: inactive
- outcome [19]: inactive
- outcome [11]: inactive
- outcome [12]: inactive
- outcome [13]: inactive
- outcome [14]: inactive
- outcome [15]: inactive
- outcome [16]: inactive

SMILES: NCCNc1cccc2ccccc12
- outcome [1]: inactive
- outcome [3]: inactive
- outcome [4]: inactive
- AC50 [17]: 100 µM (active)
- outcome [5]: inactive
- outcome [6]: inactive
- AC50 [7]: 156 µM (active)
- outcome [18]: inactive
- AC50 [8]: 100 µM (active)
- AC50 [10]: 99.2 µM (active)
- outcome [11]: inactive
- outcome [12]: inactive
- AC50 [13]: 35.6 µM (active)
- outcome [14]: inactive
- outcome [15]: inactive
- AC50 [16]: 49.8 µM (active)
